Source: PubChem BioAssay (Tox21)
Results filed as inconclusive are left out. Where a call stands in place of a potency, no number is given. A number with no mark means an inactive call. Calls of active or inactive are those of the source. Unless noted, the call rests on the fitted dose curve; in most records, active means well fitted curve in the direction sought with a large enough effect in the repeat runs; inconclusive means weak or mixed curves; inactive means no such curve, though single readings can be large; an effect the other way counts as inactive or inconclusive.

Key:
[1] = qHTS assay to identify small molecule agonists of the RXR signaling pathway - cell viability counter screen (AID 1159529); further: series mostly up to about 77 µM; nearly all actives have a fitted effect of over 50% in size
Method in brief: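 CellTiter-Glo luminescence gave viability in the wells also read for beta-lactamase. Cells (RXR-alpha-UAS-bla HEK 293T, 2% charcoal-stripped FBS medium) had 5 hr plating, then 16 hr compound exposure at 37 C; tetraoctyl ammonium bromide served as positive control.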

[2] = qHTS assay to identify small molecule antagonists of the retinoid acid receptor (RAR) signaling pathway - cell viability counter screen (AID 1159551); further: nearly all actives have a fitted effect of over 35% in size
Method in brief: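 Seed C3RL4 cells; next day add compound, then retinol to 1 uM final; incubate 6 h at 37 C; add CellTiter-Glo; read luminescence after 30 min at RT.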

[3] = qHTS assay to identify small molecule antagonists of the retinoic acid receptor (RAR) signaling pathway (AID 1159552; further: nearly all actives have a fitted effect of over 50% in size)
Method in brief: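 Luminescent RARE reporter read-out in C3RL4 cells: 6 hr co-treatment at 37 C of test compounds with retinol at 1 uM final. Cells plated overnight beforehand; luciferase reagent incubated 30 min at room temperature before reading.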

[4] = qHTS assay to identify small molecule antagonists of the estrogen related receptor (ERR) signaling pathway from Tox21 library - cell viability counter screen (AID 1224834); further: nearly all actives have a fitted effect of over 30% in size
Method in brief: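 CellTiter-Fluor fluorescence measured; ERR cells; 17.5 h compound incubation at 37 C; 30 min reagent step.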

[5] = qHTS assay to identify small molecule agonists of the constitutive androstane receptor (CAR) signaling pathway - cell viability counter screen (AID 1224836); further: series mostly up to about 92 µM; nearly all actives have a fitted effect of over 45% in size
Method in brief: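 Cell viability multiplexed with the CAR agonist screen: CellTiter-Fluor fluorescence after 23 hr at 37 C. HepG2-CYP2B6-hCAR cells got compounds at 15 concentrations with PK11195 at 0.75 uM final.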

[6] = qHTS assay to identify small molecule antagonists of the constitutive androstane receptor (CAR) signaling pathway - cell viability counter screen (AID 1224837); further: series mostly up to about 92 µM; nearly all actives have a fitted effect of over 45% in size
Method in brief: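 Using CellTiter-Fluor, viability is scored in HepG2 cells stably carrying hCAR and a 2.2kb CYP2B6 reporter after 23 hr compound exposure across 15 concentrations, with CITCO present at 50 nM.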

[7] = molecular target: Nuclear receptor subfamily 1 group I member 3 (Homo sapiens) (UniProt Q14994); experiment: qHTS assay to identify small molecule antagonists of the constitutive androstane receptor (CAR) signaling pathway (AID 1224838);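 further: HepG2 cells stably expressing hCAR with CYP2B6 luciferase reporter stimulated by CITCO; nearly all actives have a fitted effect of over 40% in size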; further: potency means the concentration at half of the fitted maximal effect
Method in brief: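 Reporter luminescence was quantified after 24 h exposure of hCAR/CYP2B6-2.2kb double-stable HepG2 cells to compounds at 15 concentrations in the presence of 50 nM CITCO final.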

[8] = molecular target: Nuclear receptor subfamily 1 group I member 3 (Homo sapiens) (UniProt Q14994); experiment: qHTS assay to identify small molecule agonists of the constitutive androstane receptor (CAR) signaling pathway (AID 1224839);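 further: HepG2 cells stably carrying human CAR and a CYP2B6 luciferase reporter; series mostly up to about 92 µM; nearly all actives have a fitted effect of over 15% in size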
Method in brief: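 Luminescent ONE-Glo read-out after 24 hr, 37 C exposure of double-stable HepG2-CYP2B6-hCAR reporter cells to a 15-point compound series, in the presence of 0.75 uM PK11195 (final).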

[9] = qHTS assay to identify small molecule antagonists of the estrogen related receptor signaling pathway with the pleiotropic PPARgamma coactivator (PGC) from Tox21 10K library - cell viability counter screen (AID 1224840; active means well fitted cell-killing curve with a large enough effect in the repeat runs, not every such curve was filed as active; further: nearly all actives have a fitted effect of over 40% in size)
Method in brief: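 Here the PGC/ERR cells serve as a cytotoxicity control: they are exposed to compounds for 17.5 hours at 37 C, and live-cell signal is quantified using CellTiter-Fluor fluorescence.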

[10] = qHTS assay to identify small molecule agonists of the hypoxia (HIF-1) signaling pathway - cell viability counter screen (AID 1224844; calls by dose curve; further: nearly all actives have a fitted effect of over 50% in size; further: potency means the concentration at half of the fitted maximal effect)
Method in brief: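 Multiplexed with the HRE beta-lactamase assay, this viability read used CellTiter-Glo luminescence (30 min, RT) on HRE-bla ME-180 cells treated 17 hrs with compounds in 0.5% dialyzed FBS medium.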

[11] = molecular target: Thyrotropin receptor (Homo sapiens) (UniProt P16473); experiment: qHTS assay to identify small molecule agonists of the thyroid stimulating hormone receptor (TSHR) signaling pathway (AID 1224843; calls by dose curve; further: nearly all actives have a fitted effect of over 45% in size)
Method in brief: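 Screening of the Tox21 10K collection used HEK293 cells engineered with TSHR at 800 cells per well. After a 30-min room-temperature compound exposure, HTRF cAMP reagents were added and fluorescence recorded 1 h later.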

[12] = qHTS assay to identify small molecule antagonists of the estrogen related receptor signaling pathway with the pleiotropic PPARgamma coactivator (PGC) from Tox21 10K library (AID 1224841; call rule not given here; further: series mostly up to about 92 µM; actives are mostly falling curves and most rising ones were filed inactive; nearly all actives have a fitted effect of over 50% in size)
Method in brief: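 Each well held 2,000 PGC/ERR cells, pre-incubated six hours (37 C, 5% CO2). Test substances in DMSO were added by pin tool and left for 18 h at 37 C before luciferase detection by One-Glo.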

[13] = qHTS assay to identify small molecule agonists of the estrogen related receptor signaling pathway with the pleiotropic PPARgamma coactivator (PGC) from Tox21 10K library (AID 1224842); further: nearly all actives have a fitted effect of over 15% in size
Method in brief: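 Luminescence from One-Glo (30 min, room temperature) measured after PGC/ERR cells had 18 h at 37 C with pinned compound (23 nL in DMSO). Cells had been seeded at 2,000 per well and pre-incubated 6 h.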

[14] = qHTS assay to identify small molecule agonists of the retinoic acid receptor (RAR) signaling pathway (AID 1159553)
Method in brief: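 Activation of retinol signaling was monitored via a RARE luciferase reporter in C3RL4 cells. After 6 hr compound treatment at 37 C, detection reagent was added for 30 min at room temperature before luminescence reading.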

[15] = molecular target: Luciferin 4-monooxygenase (Photinus pyralis) (UniProt P08659); experiment: qHTS assay to identify small molecule inhibitors of firefly luciferase (AID 1224835); further: series mostly up to about 120 µM; nearly all actives have a fitted effect of over 25% in size
Method in brief: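 Inhibition of purified Photinus luciferase is measured by luminescence. Substrate levels (D-luciferin, ATP) sit at their KM values. Each compound is tested in a concentration series.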

Chain of Thyrotropin receptor (Homo sapiens) (P16473 whole entry, looked up): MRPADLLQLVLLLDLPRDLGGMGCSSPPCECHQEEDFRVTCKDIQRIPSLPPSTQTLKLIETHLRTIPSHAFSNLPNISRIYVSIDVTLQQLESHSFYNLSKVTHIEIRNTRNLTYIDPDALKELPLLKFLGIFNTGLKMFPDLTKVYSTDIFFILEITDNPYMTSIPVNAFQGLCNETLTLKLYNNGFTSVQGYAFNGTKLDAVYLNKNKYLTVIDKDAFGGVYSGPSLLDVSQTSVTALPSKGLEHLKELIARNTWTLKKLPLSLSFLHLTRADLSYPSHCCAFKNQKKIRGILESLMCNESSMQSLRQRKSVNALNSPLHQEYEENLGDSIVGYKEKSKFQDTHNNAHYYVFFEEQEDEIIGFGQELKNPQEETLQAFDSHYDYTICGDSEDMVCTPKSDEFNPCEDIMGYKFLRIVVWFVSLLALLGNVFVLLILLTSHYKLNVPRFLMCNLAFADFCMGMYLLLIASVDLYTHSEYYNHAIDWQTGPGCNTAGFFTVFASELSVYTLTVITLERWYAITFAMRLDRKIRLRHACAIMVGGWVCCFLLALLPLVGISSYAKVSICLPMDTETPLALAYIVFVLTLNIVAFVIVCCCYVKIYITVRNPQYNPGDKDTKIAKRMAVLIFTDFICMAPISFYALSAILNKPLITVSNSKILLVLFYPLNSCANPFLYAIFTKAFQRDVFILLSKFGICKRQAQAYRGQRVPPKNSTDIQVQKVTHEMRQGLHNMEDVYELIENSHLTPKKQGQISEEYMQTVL
Chain of Luciferin 4-monooxygenase (Photinus pyralis) (P08659 whole entry, looked up): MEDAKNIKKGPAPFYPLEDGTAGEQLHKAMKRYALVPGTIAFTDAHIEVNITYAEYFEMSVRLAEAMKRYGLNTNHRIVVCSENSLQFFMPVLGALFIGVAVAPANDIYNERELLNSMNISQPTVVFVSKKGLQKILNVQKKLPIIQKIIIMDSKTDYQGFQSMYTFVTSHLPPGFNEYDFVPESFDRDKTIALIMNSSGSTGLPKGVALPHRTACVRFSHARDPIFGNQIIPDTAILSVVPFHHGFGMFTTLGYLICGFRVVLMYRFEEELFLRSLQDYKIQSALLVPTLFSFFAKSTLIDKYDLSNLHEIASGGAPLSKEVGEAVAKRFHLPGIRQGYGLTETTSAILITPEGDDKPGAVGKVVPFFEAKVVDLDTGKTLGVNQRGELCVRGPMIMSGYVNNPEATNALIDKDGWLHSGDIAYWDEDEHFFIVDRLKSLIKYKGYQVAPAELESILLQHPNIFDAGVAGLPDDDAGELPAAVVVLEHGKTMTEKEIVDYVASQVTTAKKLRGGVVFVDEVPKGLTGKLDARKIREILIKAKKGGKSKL
Chain of Nuclear receptor subfamily 1 group I member 3 (Homo sapiens) (Q14994 whole entry, looked up): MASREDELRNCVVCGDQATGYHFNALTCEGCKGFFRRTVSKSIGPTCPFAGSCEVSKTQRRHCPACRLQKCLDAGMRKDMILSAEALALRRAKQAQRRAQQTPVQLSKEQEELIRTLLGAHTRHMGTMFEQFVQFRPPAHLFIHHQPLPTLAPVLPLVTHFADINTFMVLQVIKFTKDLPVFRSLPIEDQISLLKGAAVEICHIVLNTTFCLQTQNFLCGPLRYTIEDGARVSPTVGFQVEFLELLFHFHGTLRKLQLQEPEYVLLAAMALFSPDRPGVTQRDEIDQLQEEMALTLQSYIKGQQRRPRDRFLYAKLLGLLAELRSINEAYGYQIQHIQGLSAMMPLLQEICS

Row | Compound | Potency [1] | Potency [2] | Potency [3] | Potency [4] | Potency [5] | Potency [6] | Potency [7] | Potency [8] | Potency [9] | Potency [10] | Potency [11] | Potency [12] | Potency [13] | Potency [14] | Potency [15]
1 | CCO[C@H](Cc1ccc(OCCc2ccc(OS(C)(=O)=O)cc2)cc1)C(=O)O | inactive | inactive | inactive | inactive | inactive | inactive | inactive | inactive | inactive | inactive | – | – | – | – | –
2 | CC(C)O.CC(C)O.CCOC(=O)/C=C(\C)O.CCOC(=O)/C=C(\C)O.[Ti] | inactive | inactive | inactive | inactive | inactive | inactive | – | – | inactive | inactive | inactive | – | – | – | –
3 | Cc1cccc(Nc2ccccc2)c1 | inactive | inactive | inactive | inactive | inactive | inactive | inactive | – | inactive | inactive | – | – | – | – | –
4 | CCCCCC[C@@H](O)C/C=C\CCCCCCCC(=O)OC | inactive | inactive | inactive | inactive | inactive | inactive | – | – | inactive | inactive | inactive | inactive | inactive | – | –
5 | CCC(C)O (stereo not given) | inactive | inactive | inactive | inactive | inactive | inactive | inactive | inactive | inactive | inactive | inactive | – | – | – | –
6 | CCc1c(C(=O)NN2CCCCC2)nn(-c2ccc(Cl)cc2Cl)c1-c1ccc(Br)cc1 | inactive | inactive | – | – | inactive | inactive | 21.7 µM (active) | inactive | – | 21.9 µM (active) | – | – | inactive | inactive | inactive
7 | CCC(C)(C)CC | inactive | inactive | inactive | inactive | inactive | inactive | inactive | inactive | inactive | inactive | – | – | – | – | –
8 | COC(C)OC | inactive | inactive | inactive | inactive | inactive | inactive | – | – | inactive | inactive | inactive | – | – | – | inactive
9 | Nc1c(CC(=O)O)cccc1C(=O)c1ccc(Br)cc1 | inactive | inactive | – | inactive | inactive | inactive | – | – | inactive | inactive | inactive | – | – | inactive | inactive
